Most compounds without a hit are left out; they make up all but 6.2% or so of the library.
MARV entry inh: inhibitors of Marburg virus binding or cell entry; Marburg virus pseudotyped entry inhibition, cell reporter; Potency, µM (doses to about 37.8 µM), without a hit: at the highest dose activity change, negative = inhibition, most hits filed as inhibitors; hit rate 1.8% among 300,000; AID 540276; calls by dose curve; tested in HEK293 cells; also: potency is read from the fitted curve at half-maximal effect
FMDV inh: antivirals against foot and mouth disease virus; hit rate 1.2% among 410,000; FMDV antiviral cell-based qHTS; Potency, µM (series often up to 57.9 µM), without a hit: at the top dose activity change, negative = inhibition, hits mostly inhibitors; calls by dose curve; tested in HEK293T cells; also: read-out not given here; potency is read from the fitted curve at half-maximal effect; nearly all actives have a fitted effect of over 45% in size
HCMV antiviral: inhibitors of human cytomegalovirus | hit rate 4.5% among 410,000 | activity change, negative = inhibition, % at 57.5 µM | HFF cells, HCMV-luciferase reporter, 72 h; hits give low values; in the data active = activity change below about -60%; inconclusive = no clear call, values can overlap the other calls; inactive = above about -39%
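Two compound doses tested in HFFs infected with HCMV-luciferase, MOI 1 PFU/cell, 72 h at 37C. Lysate luminescence read with OneGlo; data normalized against buffer-only and 10uM Salinomycin inhibitor controls.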
Lassa entry inh: Lassa virus entry inhibition. AID 540256. hit rate 1.2% among 300,000. Lassa virus pseudotype entry inhibition, cell reporter. Potency, µM (highest dose often 37.9 µM), for inactives: at the highest dose activity change, negative = inhibition, usual class: inhibitors; calls by dose curve; tested in HEK293 cells; also: potency is read from the fitted curve at half-maximal effect; nearly all actives have a fitted effect of over 50% in size
* = called active by the depositor; ? = inconclusive; · = no result given; [ ] = remark or other dose. % is scaled to controls: 0 for no effect and ±100 for the full control effect.

SMILES	MARV entry inh	FMDV inh	HCMV antiviral	Lassa entry inh
COc1ccc(OC)c(S(=O)(=O)Nc2cccc(-c3ccc(N4CCCCCC4)nn3)c2)c1	·	43%	6	8%[46.1 µM]
Clc1ccc2[nH]c3c(NCC4CCCO4)ncnc3c2c1 (stereo unspecified)	0%	·	-65*	·
CCCCCc1c(CC)ncn1CCc1ccccc1OC	·	40µM*	-110*	·
COCCn1c(SCC(=O)Nc2ccc(S(N)(=O)=O)cc2)nc2ccccc21	?	-4%	15	-36%
C=CCNc1nnc(Cc2ccc(F)cc2)c(=O)[nH]1	·	11%	-2	·
O=C1c2ccccc2C(=Nc2ccccc2)C1c1cccc(Br)c1 (stereo unspecified)	?	-9%	-37	4%
CC(=O)c1ccc(Nc2nc(C(N)Cc3ccc(C(F)(F)F)cc3)cs2)cc1 (stereo unspecified)	·	-23%	-61*	·
CCOC(=O)C1(CCc2ccccc2)CCN(Cc2ccc(C(=O)OC)cc2)CC1	·	?	-10	·
O=C(CCCN1C(=O)/C(=C/c2ccccc2Cl)SC1=S)NNC(=O)c1ccc(Cl)cc1Cl	·	8.9µM*	-64*	·
CN(c1ccc(C(=O)Nc2ccc(Cl)cn2)cc1)S(=O)(=O)c1ccccc1	·	?	-66*	·
C=CC[C@]12CC=CC(=O)[C@@]1(O)O[C@H](c1ccc(OC)c(OC)c1)[C@H]2C	·	20µM*	-9	·
Cc1cccc(/C=C/c2onc(C)c2[N+](=O)[O-])n1	-4%[46.1 µM]	14µM*	-109*	-28%
c1ccc2c(c1)nc1n2CCN1CCNC1CCCCC1	?	-11%	-2	9%
CN1CN=C(N[N+](=O)[O-])N(Cc2ccco2)C1	2%	-8%	-7	-5%
CNCC[C@@H](Oc1ccccc1C)c1ccccc1	·	-18%	-36	·
Cc1ccc(OCC(=O)NC(=S)Nc2cccc(NC(=O)c3ccccc3)c2)cc1	?	-24%	29	-26%
Cn1c(=O)c2c(nc(NCCc3ccccc3)n2Cc2ccc(F)cc2)n(C)c1=O	·	?	-24	·
CCOC(=O)Cn1c(-c2ccc(OC)cc2)c(-c2ccc(OC)cc2)nnc1=O	·	-14%	-23	·
O=C(Nc1ccccc1)c1ccc(Br)c(S(=O)(=O)N2CCCCC2)c1	·	14µM*	0	?
CCc1ccc(NC(=O)C2CCCN(S(=O)(=O)c3cnc[nH]3)C2)cc1 (stereo unspecified)	·	9%	·	·
Cc1onc(-c2ccccc2Cl)c1C(=O)Oc1ccc(Cl)cc1Cl	·	-12%	?	-5%[46.1 µM]
O=C(O)CC/C(=N\Nc1ccc(S(=O)(=O)N2CCCC2)cc1[N+](=O)[O-])c1cccs1	?	-17%	3	-12%
CC(=O)c1ccc(NC(=O)CN2C(=O)/C(=C/C=C/c3ccccc3)SC2=S)cc1	5%	1%	?	-3%
COC(=O)c1ccc2nc(NC(=O)C(C)(C)C)sc2c1	?	14µM*	-63*	1.1µM*
NCCCCNS(=O)(=O)c1cccc2c(Cl)cccc12	4µM*	·	·	·
SMILES	MARV entry inh	FMDV inh	HCMV antiviral	Lassa entry inh
CCCC(=O)Nc1cc(C)c(NC(=O)c2ccncc2)cn1	3%	7%	-5	2.8µM*
CN(C(=O)CSc1nnc(-c2ccccc2)c(-c2ccccc2)n1)C1CCS(=O)(=O)C1 (stereo unspecified)	16%	-21%	-29	-4%
Clc1cccc(OCCOCCN2CCNCC2)c1Cl	13µM*	-19%	16	3%
CCOc1cc(-c2nnc(SCC(=O)NCc3ccccc3)nc2-c2ccc(OC)c(OCC)c2)ccc1OC	·	-7%	-75*	?
O=C(Nc1cccc(Cl)c1)c1ccc2c(c1)SC1=NS(=O)(=O)CCN12	?	-19%	-79*	?
Cc1ccc(N2C(=O)NC(=O)/C(=C/c3ccoc3)C2=O)cc1	-21%[46.1 µM]	-17%	?	13%
COc1cc(/C=C/c2ccc3cccc([N+](=O)[O-])c3n2)ccc1OCC#N	?	-23%	-93*	?
Cc1c(C(C)C)c(=O)n(-c2ccc(S(=O)(=O)NC3CCCCC3)cc2)n1C	?	-29%	-89*	?
CN1CCN(c2c(/C=N/O)c3ccccc3n2C)CC1	9%[46.1 µM]	-10%	·	17%[46.1 µM]
c1cnc2c(c1)ccc1cccnc12	5.8µM*	-6%	-99*	3.7µM*
OC(CN1C2=NCCCN2c2ccccc21)c1ccc(Cl)cc1 (stereo unspecified)	·	-22%	-69*	·
Cc1ccccc1CNC(=O)c1ccc2c(c1)N(Cc1ccccc1)CCS2	8.9µM*	16%	-34	·
CC(=O)c1c(C)[nH]c(C(=O)OCc2ccc(F)cc2Cl)c1C	?	-22%	-68*	-16%
O=C(NCCN1CCN(S(=O)(=O)c2ccccc2)CC1)C(=O)Nc1ccc(F)cc1	7%[46.1 µM]	-15%	28	-12%[46.1 µM]
COc1ccccc1N1CC=C(c2cccc([N+](=O)[O-])c2)NC1=O	·	4%	10	·
CCOc1cc(NC(=S)NCC2CCCO2)c(OCC)cc1NC(=O)CC (stereo unspecified)	·	-2%	3	·
Cc1cc(Oc2nc3ccccn3c(=O)c2/C=C(\C#N)C(=O)NC2CCS(=O)(=O)C2)ccc1Cl (stereo unspecified)	?	?	-66*	?
CCN(C(=O)CSc1nnnn1-c1ccccc1)C1CCS(=O)(=O)C1 (stereo unspecified)	?	5%	32	13%
O=C(CSc1nncs1)NNC(=O)c1ccco1	·	-1%	0	·
COc1ccccc1CNC(=O)c1ccc2c(=O)n(CC3CCCO3)c(=S)[nH]c2c1 (stereo unspecified)	-18%[46.1 µM]	-29%	?	4%
CN(c1ccccc1)S(=O)(=O)c1cccc(C(=O)N2CCN(c3ccccn3)CC2)c1	-22%	40µM*	-15	?
Cc1cccc(N2CCC(N3CCN(C4CCCCC4)C(CCO)C3)CC2)c1C (stereo unspecified)	?	?	-75*	6%[46.1 µM]
COc1ccc(CCNC(=O)COc2ccc(S(=O)(=O)NC3CCCCC3)cc2Cl)cc1OC	?	-24%	-62*	-5%
CCCC(=O)N1CCN(c2nc3ccc(Br)cc3s2)CC1	·	3%	-68*	·
O=C(NCc1ccc(F)cc1)C(=O)NCC1CCCN1S(=O)(=O)c1ccccc1 (stereo unspecified)	?	-13%	17	?
SMILES	MARV entry inh	FMDV inh	HCMV antiviral	Lassa entry inh
COc1ccc2nc(C)cc(SCC(=O)N/N=C/c3ccco3)c2c1	8.9µM*	-2%	-26	·
Cc1ccc(C(c2c(NC(=O)c3ccco3)sc(C)c2C)N2CCOCC2)cc1 (stereo unspecified)	·	-21%	-13	·
O=C(COc1ccccc1)N/N=C/c1ccc([N+](=O)[O-])o1	·	8%	-71*	·
CC(=O)NCCNc1ncnc2ccc(-c3cccc(NS(C)(=O)=O)c3)cc12	·	-18%	·	·
c1ccc(CNc2nc(-c3ccccn3)nc3ccccc23)cc1	?	?	-97*	?
O=C(COc1ccccc1)Nc1c(C(=O)N2CCN(c3ccc(F)cc3)CC2)oc2ccccc12	·	92%	-107*	0%[46.1 µM]
O=C(Nc1ccc(Cl)cc1)Nc1nnc(CSCc2ccc(Cl)cc2)s1	·	?	-67*	·
C=CCn1c(SCc2nc3ccccc3[nH]2)nnc1-c1ccc(OC)cc1	-26%	?	?	0%

Bioassay records: PubChem, National Center for Advancing Translational Sciences (NCATS)
